The structures appear in SMILES notation. About 79,000 compounds went through this panel and 15% of them were active in at least one assay; those are over-represented in the sample as a whole. Values without a mark were called inactive. Calls of active or inactive are those of the source. Rule as the data show it: active = growth inhibition above about 70%; inactive = the rest.

This is an account of results in PubChem BioAssay (NCI).

This experiment in a line: NCI Yeast Anticancer Drug Screen. Data for the sgs1 strain (AID 173).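 Also: 0% = growth of vehicle-only control cultures.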 The conditions noted are these: S. cerevisiae sgs1 mutant, active compounds read high. As to the method:
Growth inhibition of yeast strains with defined genetic alterations is measured as a screen for potential anti-cancer activity. Selected strains with alterations in DNA damage repair or cell cycle control were exposed to compounds and growth inhibition was measured relative to vehicle treated controls. The strain used in this assay is sgs1

Take `CN(C)c1ccc(C(C#N)=C(C#N)C#N)cc1`: the growth inhibition is -1% (at 1.2 µM); -3% (at 3.7 µM); -3% (at 11.0 µM); -2% (at 33.0 µM); 44% (at 100.0 µM).
Consider `O=[N+]([O-])c1cc(CCl)ccc1CCl`, for which the growth inhibition was 11% (at 1.2 µM); 28% (at 3.7 µM); 79% (active) (at 11.0 µM); 96% (active) (at 33.0 µM); 98% (active) (at 100.0 µM).
The matching figures for `COc1ccc2sc3cccc(NCCN(C)C)c3c(=O)c2c1`: 2%, 1%, 3%, 2% and 16%.
The matching figures for `Cc1ccc2ccc(O)cc2c1`: -24%, -14%, -38%, -19% and 32%.
The matching figures for `CCCCCCCCCCCCCC[N+](C)(CC(=O)[O-])Cc1ccccc1` (stereo not given): 2%, 30%, 99% (active), 99% (active) and 99% (active).
As to `COc1ccccc1N=NC(C(=O)c1ccccc1)C(=O)c1ccccc1`, the growth inhibition is, setting by setting: (at 1.2 µM) -37%; (at 3.7 µM) -6%; (at 11.0 µM) -4%; (at 33.0 µM) 96% (active); (at 100.0 µM) 96% (active).
Take `CNC1C(OC2C(OC3C(O)C(O)C(N=C(N)N)C(O)C3N=C(N)N)OC(C)C2(O)CO)OC(CO)C(O)C1O` (stereo not given): the growth inhibition runs as follows: (at 1.2 µM) -1%; (at 3.7 µM) 1%; (at 11.0 µM) 2%; (at 33.0 µM) 35%; (at 100.0 µM) 46%.
`Cc1nc(-c2ccccc2)c(-c2ccccc2)s1`: the growth inhibition runs as follows: (at 1.2 µM) -11%; (at 3.7 µM) -1%; (at 11.0 µM) 6%; (at 33.0 µM) 86% (active); (at 100.0 µM) 98% (active).
